Bioassay records (PubChem)
N-glyco inh = N-linked glycosylation inhibition; D54 ERlucT glycosylation luciferase reporter, 24 h; percent of 100 nM tunicamycin response; AID 588692; 360,000 tested, 0.23% active; reporter increase, % at 12.5 µM;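 active = mean luciferase reporter signal, scaled so untreated is 0 and the glycosylation-blocking control 100, at or above a set limit in every replicate; inconclusive = mean reaches the limit but not every replicate does; inactive = mean below the limit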;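 note: luciferase carries N-glycosylation sites so blocking glycosylation raises the light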
Vif imaging = blocks HIV Vif function. HEK293T cells, Vif self-association by quenched fluorescence, imaging, 24 h. inhibition, % at 7.49 µM. 340,000 tested, 0.35% active. AID 602346; in the data active = inhibition above about 50%, passing the limit was not always enough; inconclusive = no clear call, values can overlap the other calls; inactive = below about 31%
PvdQ acylase = blocks Pseudomonas aeruginosa PvdQ acylase activity; purified PvdQ acylase, fluorescence plate reader; inhibition, % at 10 µM; AID 488965; 340,000 tested, 0.063% active; in the data active = inhibition above about 30%, passing the limit was not always enough; inconclusive = no clear call, values can overlap the other calls
MITF TRPM1 HTS = activators of MITF-driven TRPM1 promoter activity in SK-MEL-5 cells | SK-MEL-5 TRPM1-promoter luciferase, 24 h; % of positive control, neutral wells = 0 | AID 588334 | 300,000 tested, 0.75% active | activation, % at 12.5 µM;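 active = mean activation of at least 80% with every replicate also reaching 80%; inconclusive = mean reaches 80% but some replicate falls short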
esBAF inh = blocks esBAF chromatin remodeling in mouse ES cells | Bmi1-luciferase knock-in reporter, 24 h; 100% = twice the neutral-well signal | reporter increase, % at 12.5 µM | 350,000 tested, 2% active | AID 602393; in the data active = activation above about 40%; inconclusive = no clear call, values can overlap the other calls;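 note: a rise in the Bmi1 reporter signal indicates esBAF inhibition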
Wnt bcat act = activators of Wnt/beta-catenin signaling; Wnt/beta-catenin reporter cell assay, activator, plate reader; activation, % at 9.35 µM; 300,000 tested, 1.2% active; in the data active = activation above about 30%, passing the limit was not always enough; inconclusive = no clear call, values can overlap the other calls
Ring1 derepress = de-represses Ring1 in mouse ESCs, confirming esBAF inhibition; shares compounds with esBAF inh; mouse ESC E14, Ring1 mRNA RT-qPCR fold change; fold change at 33 µM; 550 tested, under 10 active; AID 743176;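 active = Ring1 gene expression raised more than 2-fold over untreated cells in both replicates at either tested dose; inconclusive = only one replicate above 2-fold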;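 note: Ring1 transcript normalised to actin housekeeping signal by TaqMan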
esBAF Fgf4 qPCR = esBAF inhibition confirmed by Fgf4 repression; shares compounds with esBAF inh; mouse ESC E14, Fgf4 mRNA qPCR fold change; stronger effect = lower value; Fgf4 expression fold change at 33 µM; 550 tested, 4% active; AID 743177;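 active = Fgf4 expression under 0.8 fold of control in both repeat measurements at one or both tested doses; inconclusive = under 0.8 fold in just a single repeat measurement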;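 note: Fgf4 transcript normalised to actin in duplex TaqMan qPCR; cells exposed to compound for 24 h before lysis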
esBAF Bmi1 qPCR = de-represses Bmi1 in mouse ESCs, confirming esBAF inhibition | fold change at 33 µM | mouse ESE14 ES cells, Bmi1 mRNA qPCR fold; stronger effect = higher value | 550 tested, under 10 active | shares compounds with esBAF inh | AID 743180;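 active = Bmi1 expression fold change above 6 at either tested concentration, seen in replicate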;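 note: higher fold means more Bmi1 de-repression and stronger esBAF inhibition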
A549 cytotox = kills or reduces viability of A549 cells | AID 743188 | 550 tested, under 10 active | A549 cytotoxicity, plate reader | shares compounds with esBAF inh | cell viability change % (negative = cytotoxic), % at 25 µM, hits read low; call rule not given here
HepG2 cytotox SP = HepG2 cell cytotoxicity at single point. shares compounds with esBAF inh. plate reader; stronger effect = lower value. activity change, negative = inhibition, % at 25 µM. 550 tested, 4% active; in the data active = activity change below about -50%
HEK293 cytotox SP = kills or reduces viability of HEK293 cells; shares compounds with esBAF inh; activity change, negative = inhibition, % at 25 µM, hits read low; 550 tested, 3% active; HEK293 cytotoxicity, plate reader; in the data active = activity change below about -38%, passing the limit was not always enough
Hits are given with their value; - = inactive; ? = inconclusive; . = no result given. A selection: hits, their analogues and other compounds. The true share with any hit is near 2.9%.

SMILES	N-glyco inh	Vif imaging	PvdQ acylase	MITF TRPM1 HTS	esBAF inh	Wnt bcat act	Ring1 derepress	esBAF Fgf4 qPCR	esBAF Bmi1 qPCR	A549 cytotox	HepG2 cytotox SP	HEK293 cytotox SP
C/C=C/c1cnc2c(c1)C(=O)N([C@H](C)CO)C[C@H](C)[C@H](CN(C)C(=O)Nc1c(C)noc1C)O2	.	.	.	.	-	.	.	.	.	.	.	.
CC(C)CN1C(=O)c2ccc(NC(=O)c3cccs3)cc2C1=O	-	-	-	?	63	.	-	-	-	-	-	-
CN(C)S(=O)(=O)c1ccc2c(c1)/C(=C/c1cc3c([nH]1)CCCC3)C(=O)N2	-	.	-	-	59	35	2.2	-	7.7	-	-	-
COc1ccc(CNc2ccccc2)cc1Br	-	.	-	-	-	.	.	.	.	.	.	.
COc1cc(C=O)c(Br)cc1OCc1ccc(C)cc1	-	-	-	-	81	.	-	-	-	-	-	-
C[C@@H]1CN([C@@H](C)CO)C(=O)c2cc(NC(=O)Nc3cccc4ccccc34)ccc2O[C@H]1CN(C)C(=O)Nc1ccccc1	.	.	.	.	-	.	.	.	.	.	.	.
Cc1ccc(C(=O)NCC(=O)Nc2ccc3c(c2)CCC3)cc1	-	-	-	-	72	-	-	-	-	-	-	-
O=C(Nc1cccc(-c2cnc3ccccc3n2)c1)c1ccco1	-	-	-	-	-	-	.	.	.	.	.	.
Nc1ccccc1SCC(=O)Nc1nccs1	-	?	-	-	.	-	.	.	.	.	.	.
C=CCn1cccc(C(=O)Nc2ccc(Cl)cc2)c1=O	-	-	-	82	63	-	-	-	-	-	-	-
CSCc1nc2sc(C(=O)Nc3nc(C)cs3)c(C)c2c(=O)[nH]1	-	-	-	-	60	-	-	-	-	-	-	-
Cc1cccc(-n2nnc(C(=O)Nc3ccc(F)cc3)c2N)c1	-	-	-	.	62	.	-	-	-	-	-	-
CC/C(=N\NC(=O)c1cc(C2CC2)[nH]n1)c1ccccc1	-	-	-	-	56	-	-	-	-	-	-	-
Cc1ccc(C(=O)Nc2ccc3nccnc3c2)cc1	-	-	-	-	.	.	.	.	.	.	.	.
COc1ccc(C(=O)N2C[C@H]3[C@@H](c4ccccc42)[C@H](CO)N3Cc2ccccc2Cl)cc1	.	.	.	.	-	.	.	.	.	.	.	.
CN(C)C(=O)C[C@@H]1CC[C@@H](NC(=O)NC2CCCCC2)[C@H](CO)O1	.	.	.	.	-	.	.	.	.	.	.	.
C[C@@H]1CN([C@@H](C)CO)C(=O)c2cc(NC(=O)c3ccccc3)ccc2O[C@@H](C)CCCCO[C@@H]1CN(C)S(=O)(=O)c1ccc(Cl)cc1	.	.	.	.	-	.	.	.	.	.	.	.
CC1(C)C=Cc2cc(-c3coc4cc(O)cc(O)c4c3=O)cc(O)c2O1	-	-	-	-	68	-	-	-	-	-	-	-
COc1ccc(NC(=O)c2cc(-c3ccco3)on2)cc1OC	-	-	-	-	-	-	.	.	.	.	.	.
N#C/C(=N\Nc1cccc(F)c1)C(=N)N1CCCCCC1	-	-	-	?	.	-	.	.	.	.	.	.
C=CCn1c(NCc2ccc(OC)cc2O)nc2ccccc21	-	-	-	.	61	-	-	-	-	-	-68	-
C[C@@H]1CN([C@@H](C)CO)C(=O)Cc2cc(NS(=O)(=O)c3cn(C)cn3)ccc2O[C@H]1CN(C)CC1CCCCC1	.	.	.	.	-	.	.	.	.	.	.	.
COc1cc2ccccc2cc1C(=O)Nc1ccc2oc(=O)ccc2c1	-	-	-	-	-	-	.	.	.	.	.	.
C[C@@H]1CN([C@@H](C)CO)C(=O)c2cc(NC(=O)Nc3ccccc3)ccc2O[C@@H]1CN(C)C(=O)Nc1ccc(C(F)(F)F)cc1	.	.	.	.	-	.	.	.	.	.	.	.
Cc1cc2oc(=O)cc(CN(C)Cc3ccccc3F)c2cc1Cl	-	-	-	-	64	-	-	0.65	-	-	-	-
SMILES	N-glyco inh	Vif imaging	PvdQ acylase	MITF TRPM1 HTS	esBAF inh	Wnt bcat act	Ring1 derepress	esBAF Fgf4 qPCR	esBAF Bmi1 qPCR	A549 cytotox	HepG2 cytotox SP	HEK293 cytotox SP
O=C(C[C@H]1CC[C@H]2[C@@H](COC[C@@H](O)CN2C(=O)Nc2ccccc2)O1)NC1Cc2ccccc2C1	.	.	.	.	-	.	.	.	.	.	.	.
CC(C)CN1C(=O)c2ccc(C(=O)Nc3nccs3)cc2C1=O	-	.	-	-	63	.	-	-	-	-	-	-
COc1cc(/C=C/c2nc3ccccc3c(=O)[nH]2)ccc1OC(F)F	-	-	-	?	56	35	-	-	-	-	-	-
COc1ccc2c(c1OC)C(=O)OC2Nc1nc(-c2cc3cc(Br)ccc3oc2=O)cs1 (stereo not given)	-	-	-	144	65	51	-	-	-	-	-	-
O=C(Nc1ccc2c(c1)OCO2)c1cnc(Cl)c(Cl)c1	-	-	-	-	54	-	-	-	-	-	-	-
O=C(CCc1nnc(C2(c3ccc(Cl)cc3)CCC2)o1)N1CCCC1	-	-	-	-	65	-	-	-	-	-	-	-
N/C(=N\OC(=O)CC1CCCCC1)c1ccccn1	-	-	-	88	82	.	-	?	-	-	-	-
CCOC(=O)CSc1ccc(C(=O)NCCN2CCOCC2)cc1[N+](=O)[O-]	-	-	-	-	-	-	.	.	.	.	.	.
Cc1noc(C)c1NC(=O)Nc1ccc2c(c1)CC(=O)N([C@H](C)CO)C[C@H](C)[C@H](CN(C)Cc1ccccc1)O2	.	.	.	.	-	.	.	.	.	.	.	.
COc1ccccc1C(=O)NCC(=O)Nc1ccc2c(c1)CCC2	-	-	-	?	73	-	-	-	-	-	-	-
NC(=O)c1ccccc1-c1nc(-c2ccccc2)no1	-	-	-	.	74	.	-	-	-	-	-	-
COc1ccc(CC(=O)N2CCc3ccccc3C2)cc1	-	-	-	-	-	-	.	.	.	.	.	.
COc1ccc(S(=O)(=O)Nc2ccc3c(c2)C(=O)N([C@H](C)CO)C[C@H](C)[C@H](CN(C)Cc2ccncc2)O3)cc1	.	.	.	.	-	.	.	.	.	.	.	.
COc1ccc(C(=O)N=c2sc3ccccc3n2C)cc1OC	-	-	-	-	73	43	-	-	-	-	-	-
C[C@H](CO)N1C[C@H](C)[C@H](CN(C)Cc2cccc(C(=O)O)c2)Oc2ncc(C#CCN(C)C)cc2C1=O	.	.	.	.	-	.	.	.	.	.	.	.
Cc1ccc2c(CN(C)Cc3ccccc3)cc(=O)oc2c1	-	.	.	.	88	-	-	-	-	-	-	-
N/C(=N\OC(=O)COc1ccc(Cl)cc1Br)c1cccnc1	-	-	-	?	.	-	.	.	.	.	.	.
Cc1ccc(C(=O)CN2C(=O)NC3(CCCCCC3)C2=O)c(C)c1	-	-	-	115	80	-	-	-	-	-	-	-
COc1ccc(C(=O)Nc2cc3c4c(c2)CC(=O)N4CCC3)c(OC)c1	-	-	-	86	67	.	-	-	-	-	-	-
C[C@@H]1CN([C@H](C)CO)C(=O)c2cc(-c3ccc(C(=O)N(C)C)cc3)cnc2O[C@H]1CN(C)C	.	.	.	.	-	.	.	.	.	.	.	.
